Reference: article PMC4552634, “A New Set of Chemical Starting Points with Plasmodium falciparum Transmission-Blocking Potential for Antimalarial Drug Discovery” (PLoS ONE, 2015)
Screen size: about 13,000 compounds; about 3,200 (25%) showed an effect of 50% or more. Some of the results follow.

Tested on: P. falciparum stage V gametocytes
Design: BacTiter-Glo ATP luminescence viability of purified stage V gametocytes in 384-well plates, per cent inhibition versus DMSO
Details: 48 h, 5 µM; inhibitor

Structure (SMILES)	% Inhibition [%]
CC1(C)S(=O)(=O)CC(O)CS1(=O)=O [TCMDC-131669]	10.31
COc1cc(NC(=O)N2CCc3ccc(OCCN(C(C)C)C(C)C)cc32)cc(C(F)(F)F)c1 [TCMDC-140251]	48.14
COC(=O)c1ccc2[nH]cc(C3CCN(CCC4CCN(C(=O)/C=C/c5ccc(Cl)c(Cl)c5)CC4)CC3)c2c1 [TCMDC-139787]	19.69
O=C(Nc1ccc(-n2ccc(C(F)(F)F)n2)cc1)c1cccs1 [TCMDC-125785]	28.31
Oc1cc2c(cc1CN1CCN(Cc3cccs3)CC1)CCC2 [TCMDC-125012]	1.025
COc1ccc2ncc(F)c([C@H](O)CN3CCC(NCc4ccc5c(c4)NC(=O)CO5)CC3)c2c1 [TCMDC-135829]	-7.754
Cc1c(Cn2nc(Cl)c(N3CCNCC3)cc2=O)cccc1NC(=O)Nc1ccc(-c2ccccc2)cc1 [TCMDC-141699]	65.88
CN1CCCC(CN2CCN(Cc3ccc(-c4cccc(-c5nc6ccc(F)cc6[nH]5)c4)cc3)CC2)C1 (stereo not drawn) [TCMDC-133883]	67.8
CCOc1ccc(C(=O)N2CCOC(CCN3CCC(c4ccccc4)CC3)(c3ccc(Cl)c(Cl)c3)C2)cc1 (stereo not shown) [TCMDC-135344]	-65.78
COc1ccc(-c2nc(NC(=O)CSc3ccccc3)sc2C)cc1 [TCMDC-123814]	23.99
O=C(Cc1cccc(Cl)c1)N1CCc2cc3nccc(N4CCN5CCC[C@H]5C4)c3cc21 [TCMDC-140038]	0.313
O=C(Nc1ccccc1F)NC1CCN(c2ccnc(Nc3ccc(F)cc3)n2)C1 (stereo not shown) [TCMDC-133603]	-76.2
O=C(Nc1cccc(-c2ccc(-c3nc4ccccc4[nH]3)s2)c1)c1ccncc1 [TCMDC-136956]	6.685
O=C(/C=C/c1ccc(Cl)c(Cl)c1)NCCCCCN1CCCC(C(=O)Nc2ccc(Cl)cc2)C1 (stereo not drawn) [TCMDC-136118]	-2.254
Nc1ccc2[nH]cc(C3CCN(CC4CCC(NC(=O)/C=C/c5ccccc5Cl)CC4)CC3)c2n1 (stereo not drawn) [TCMDC-140063]	106.2
FC(F)(F)Oc1ccc(-c2cnc3ccc(NCc4ccncc4)nn23)cc1 [TCMDC-136681]	34.75
CCc1nc2nc(C)cc(Nc3cc(C)cc(C)c3)n2n1 [TCMDC-124402]	51.49
c1ncc(CCNc2nc(Nc3ccc4c(c3)OCO4)nc(NC3CCCC3)n2)[nH]1 [TCMDC-139739]	13.1
COc1cc2nc(NCC3CCCCC3)nc(NCc3ccccc3)c2cc1OC [TCMDC-132014]	59.54
NC(N)=Nc1nc(CCCCCCCCc2csc(N=C(N)N)n2)cs1 [TCMDC-137552]	85.12
COc1ccc(N2CCN(CCCN3CCN(C(=O)c4ccc(/C=C/c5ccc(Cl)c(Cl)c5)cc4)CC3)CC2)c(OC)c1 [TCMDC-138215]	-35.25
Cc1cc(NCC(C)C)c2[nH]nc(-c3ccccc3)c2n1 [TCMDC-131557]	-38.79
O=C(Nc1ccc(OC2CCN(Cc3ccc(F)cc3)C2)c(Cl)c1)c1ccc(F)cc1 (stereo not shown) [TCMDC-133763]	12.34
O=C(Nc1ccc(Cl)cc1)c1ccc(CN2CCCN(Cc3ccccc3)CC2)cc1 [TCMDC-136401]	-26.98

Structure (SMILES)	% Inhibition [%]
Nc1nc2c(ncn2COC2COP(=O)(O)OC2)c(=O)[nH]1 (stereo not shown) [TCMDC-138021]	10.06
CC(C)(C)c1ccc2nc(-c3ccc(/C=C/C(=O)NCc4cccc(C(F)(F)F)c4)cc3)[nH]c2c1 [TCMDC-140458]	-22.76
N#Cc1cncc(-c2nc3c(N4CCC(N5CCCC5)CC4)cccc3n2CCNCc2ccccc2)c1 [TCMDC-133547]	94.76
NC(N)=NN=Cc1cc2ccccc2c2ccccc12 [TCMDC-137671]	48.28
NCc1cccc(-c2ccccc2CNC2CCN(Cc3ccccc3)CC2)c1 [TCMDC-140467]	102.5
Cc1nc2ccccc2n1C1CC2CCC(C1)N2Cc1nccn1-c1ccccc1 (stereo not shown) [TCMDC-134167]	-3.664
Cc1cccc(C)c1N1CCN(C2CCC(NC(=O)c3cc4ccccc4[nH]3)CC2)CC1 (stereo not shown) [TCMDC-132890]	-33.12
C[C@@H](COc1ccccc1)NCC(O)c1ccc([N+](=O)[O-])c(OCc2ccccc2)c1 (stereo partly shown) [TCMDC-132032]	7.287
Cc1[nH]c(C)c(-c2ccc(Oc3ccc(F)cc3)cc2)c(=O)c1Cl [TCMDC-134728]	77.31
COc1cc2nc(NCc3nc4ccccc4[nH]3)nc(N)c2cc1OC.Cl [TCMDC-131892]	36.75
O=C(CCc1cccnc1)Nc1ccc(-c2cccc(-c3nc4ccc(F)cc4[nH]3)c2)cc1 [TCMDC-132146]	-0.1199
O=C(Nc1ccc(I)cc1)Nc1ccc(Cn2ncc(N3CCCNCC3)c(Cl)c2=O)cc1 [TCMDC-133322]	-17.85
COc1ccccc1C(C)NCC(=O)Nc1cc(C(F)(F)F)ccc1Cl (stereo not drawn) [TCMDC-125041]	-2.208
Cn1ccnc1CNC(=O)c1ccc(-c2cccc(-c3nc4cc(F)ccc4[nH]3)c2)cc1 [TCMDC-132354]	-5.334
Cc1cc(Nc2ccncc2)n2nc(C)c(-c3ccc(Cl)cc3)c2n1 [TCMDC-124478]	102.4
COc1c(OC)c(OC)c2ccccc2c1CNCCCCCCNCc1c(OC)c(OC)c(OC)c2ccccc12 [TCMDC-137827]	106
COc1cc(C(=O)Nc2cccc(-c3nc4ccccc4[nH]3)c2)ccc1OC(C)=O [TCMDC-123603]	-70.82
Cc1cc(NC(c2ccc(Cl)cc2)c2ccc3cccnc3c2O)no1 (stereo not shown) [TCMDC-123828]	23.63
CC(C)(C)NCc1cc(Nc2ccnc3cc(Cl)ccc23)ccc1F [TCMDC-135909]	-17.74
COc1ccc(NC(=O)NC2CCN(c3ccnc4cc(Cl)ccc34)C2)cc1 (stereo not shown) [TCMDC-133647]	-25.5
CC(C)n1ncc2c3c(N)nc(N)nc3ccc21 [TCMDC-137866]	12.93
O=C(/C=C/c1ccc(Cl)c(Cl)c1)NCCCCCN1CCCC(CNC(=O)Nc2ccc(Oc3ccccc3)cc2)C1 (stereo not drawn) [TCMDC-139522]	54.61
O=S(=O)(c1ccccc1C(F)(F)F)C1CC2CCC(C1)N2S(=O)(=O)c1ccc(Cl)c(C(F)(F)F)c1 (stereo not shown) [TCMDC-134268]	33.38
CN(C)c1cccc2c1nc(-c1ccc3c(c1)CCO3)n2CCNCc1ccccc1 [TCMDC-134062]	5.243

Structure (SMILES)	% Inhibition [%]
COc1cc(C2CCCCC2)c(OC)cc1CC1c2cc(O)c(Cl)cc2CCN1C (stereo not shown) [TCMDC-137539]	-5.034
c1ccc(CCNc2ccnc(Nc3ccc4n[nH]nc4c3)n2)cc1 [TCMDC-136881]	0.773
Cc1ccc(-n2nc(-c3ccccc3)c3cc(C(=O)NCCN)sc32)cc1 [TCMDC-124776]	110.1
CCc1nc(N)nc(N)c1-c1cccc(Cl)c1 [TCMDC-137371]	-15
Cc1c(CC(=O)NCCC2CCN(CCCCCNC(=O)/C=C/c3ccc(Cl)c(Cl)c3)CC2)sc2ccc(Cl)cc12 [TCMDC-140008]	19.89
O=C(NCC1CCN(Cc2ccc3c(c2)OCCO3)C1)c1cc(-c2cccc(C(F)(F)F)c2)cs1.O=C(O)C(F)(F)F (stereo not shown) [TCMDC-134458]	1.256
CN1CCN(c2ccc(-c3cccc(NC(=O)c4ccc5ccccc5c4)c3)nn2)CC1 [TCMDC-125349]	17.67
c1cc(CNCCN2CCNCC2)cc(-c2cccc(-c3nc4ccccc4[nH]3)c2)c1 [TCMDC-132859]	95.66
Cc1cccc2[nH]c(-c3ccc(-c4ccc(CNCc5ccccc5)cc4)s3)nc12 [TCMDC-132709]	-2.299
O=C(Nc1cccc(-c2nn3ncccc3c2-c2ccnc(Nc3ccccc3)n2)c1)c1c(F)cccc1F [TCMDC-134631]	-2.939
O=C(c1ccc(Cl)c(Cl)c1)N1CCc2c([nH]c3ccccc23)C1CN1CCCC1 (stereo not drawn) [TCMDC-139011]	81.19
CN1CCCN(Cc2cccc(-c3cccc(NC(=O)c4cccc(Cl)c4)c3)c2)CC1 [TCMDC-132657]	-0.3892
CC(=O)Nc1ccc(C(=O)NC2CCN(c3ccnc4cc(Cl)ccc34)C2)cc1 (stereo not drawn) [TCMDC-133650]	-2.707
O=C(NC(=O)c1ccccc1O)c1ccccc1O [TCMDC-125868]	4.896
CCc1ccc(C2CCN(CCCCNC(=O)c3ccc(NC(=O)c4ccc(Cl)cc4)cc3)CC2)c(OC(C)=O)c1 [TCMDC-138648]	96.99
COc1ccccc1N1CCN(c2cccc3c2nc(-c2cncc(C#N)c2)n3CCNCc2ccccc2)CC1 [TCMDC-133412]	-37.42
COc1ccc(-c2cc(C(=O)N[C@@H](CC3CCCCC3)C(=O)NC3CCCc4ccccc43)ccc2O)cc1 (stereo partly shown) [TCMDC-140806]	24.41
c1ccc2c(c1)ncc1c3ccccc3[nH]c21 [TCMDC-131258]	-7.104
COC(=O)CCCCOc1c(OC)cc(Cc2cnc(N)nc2N)cc1OC [TCMDC-137353]	24.77
COc1ccc(Nc2nccc(-c3ccc4ccnc(NCCCCN)c4c3)n2)cc1 [TCMDC-136642]	94.8
CCOC(=O)c1ccc(N2CCN(c3cc(C)ccc3C)CC2)c(NC(=O)Nc2ccc(Cl)c(Cl)c2)c1 [TCMDC-123849]	0.9649
Fc1cc(Cl)ccc1Nc1ccnc(Nc2ccc3cn[nH]c3c2)n1 [TCMDC-138575]	13.66
